# Calls of active or inactive are those of the source. Unless noted, no rule for the calls is given here.
# What was measured:
# [1] = system: XIP peptide (Xip251-270) binding; test: small-molecule binders of XIP peptide, primary screen, biochemical, small-molecule microarray, fluorescence 635/667 nm, 0.1 µg/mL protein (AID 1182); conditions: fluorescent protein binding, 635 nm, higher = more signal, called active from +8 up or from −8 down
# XIP peptide (Xip251-270) = test: small-molecule binders of XIP peptide, primary screen, biochemical, small-molecule microarray, fluorescence 635/667 nm, 0.5 µg/mL protein (AID 1183); conditions: small-molecule microarray binding, fluorescence 635 nm; higher = more signal
# [2] = Plasmodium falciparum growth inhibition, primary screen, strain 3D7, DAPI fluorescence, 100 nL (AID 1184);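 also: parasites grown inside human red blood cells in medium with human serum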; conditions: P. falciparum 3D7 growth, 3 d, higher = more signal
# [3] = molecular target: Homeobox protein Hox-A13 (Mus musculus) (UniProt Q62424); test: inhibitors of HoxA13-DNA binding, primary screen, biochemical, fluorescence polarization, labeled oligonucleotide (AID 1185); conditions: 15 min, higher = more signal, called active from +8 up or from −8 down
# Chain of Homeobox protein Hox-A13 (Mus musculus) (Q62424 whole entry, looked up): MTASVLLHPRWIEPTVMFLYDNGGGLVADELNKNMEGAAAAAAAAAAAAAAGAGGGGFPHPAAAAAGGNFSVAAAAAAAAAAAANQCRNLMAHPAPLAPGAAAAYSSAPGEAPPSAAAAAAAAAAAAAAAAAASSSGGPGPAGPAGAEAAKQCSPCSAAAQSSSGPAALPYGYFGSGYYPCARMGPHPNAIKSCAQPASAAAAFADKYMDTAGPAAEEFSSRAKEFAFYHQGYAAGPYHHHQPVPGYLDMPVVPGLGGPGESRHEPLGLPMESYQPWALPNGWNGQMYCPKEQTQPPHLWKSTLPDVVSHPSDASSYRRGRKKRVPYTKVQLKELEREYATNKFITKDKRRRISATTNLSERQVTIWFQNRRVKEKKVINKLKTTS
# [4] = inhibitors of hydroxyurea-induced Chk1 phosphorylation, primary screen, imaging, HeLa, phospho-Chk1 antibody, percent positive cells (AID 1186); conditions: hydroxyurea-induced phospho-Chk1 immunofluorescence imaging, higher = more signal
# [5] = inhibitors of hydroxyurea-induced Chk1 phosphorylation, primary screen, imaging, HeLa, phospho-Chk1 nuclear intensity (AID 1187); conditions: hydroxyurea-induced phospho-Chk1 immunofluorescence imaging, higher = more signal
SMILES,composite z-score [1],composite z-score (XIP peptide (Xip251-270)),z-score [2],z-score [3],z-score [4],z-score [5]
Cc1ccc(C2CC=C(C(=O)O)CN2S(=O)(=O)c2ccc(C)cc2)cc1 (configuration not stated),0.911 (inactive),0.912,-1.2,-4.53 (inactive),-0.185 (inactive),-0.999 (inactive)
CC(C)NC(=O)[C@@]1(C)c2ccccc2C(=O)N(Cc2cc(F)cc(C(F)(F)F)c2)[C@H]1c1ccc(CO)cc1,1.06 (inactive),0.863,0.281,-3.73 (inactive),0.0123 (inactive),-0.37 (inactive)
COc1ccccc1CN1C(=O)c2ccccc2[C@@]2(Cc3ccccc3N(C(C)C)C2=O)[C@@H]1c1ccc(CO)cc1,0.496 (inactive),0.854,0.559,-0.215 (inactive),-0.014 (inactive),0.36 (inactive)
NCCCCCNC(=O)[C@@H]1C[C@@H]2C(=O)N3CCC[C@H]3C(=O)N2[C@@H]1c1cccc(OCCO)c1,0.536 (inactive),-0.0496,0.398,-3.71 (inactive),0.0592 (inactive),0.182 (inactive)
CC(C)(C)N1CC=CC23O[C@@H]4C=CCCOC(=O)C4[C@H]2C(=O)N(CCCCCO)[C@@H]3C1=O (some centres not stated),0.615 (inactive),0.12,0.519,-4.56 (inactive),-1.05 (inactive),-1.13 (inactive)
COC(=O)[C@@H]1N=C(c2ccc(OCCCO)cc2)O[C@@H]1c1ccccc1N=[N+]=[N-],0.82 (inactive),0.806,-1.43,-3.65 (inactive),-0.292 (inactive),-0.269 (inactive)
O[C@@H](Cc1ccccc1)[C@H]1C2C=CCCC(c3ccccc3)=C2CN1Cc1cccc(Cl)c1 (some centres not stated),-0.241 (inactive),0.27,0.514,-5.87 (inactive),-0.215 (inactive),0.0934 (inactive)
COCCCNC(=O)[C@]1(CCC(=O)OC(C)(C)C)N=C(c2ccc(OCCCO)cc2)O[C@@H]1c1ccccc1N=[N+]=[N-],0.448 (inactive),0.764,-1.75,-4.03 (inactive),-0.437 (inactive),-0.234 (inactive)
CN1C(=O)[C@@]2(CCC(=O)OC(C)(C)C)N=C(c3ccc(OCCCO)cc3)O[C@H]2c2ccccc21,0.0792 (inactive),0.576,-2.1,-4.88 (inactive),-0.414 (inactive),-0.261 (inactive)
COCCCNC(=O)[C@]1(Cc2ccccc2)N=C(c2ccc(OCCCO)cc2)O[C@@H]1c1ccccc1,2.03 (inactive),0.825,-2.17,-4.76 (inactive),-0.117 (inactive),-0.0405 (inactive)
O=C1O[C@@H](c2ccccc2)[C@@H](c2ccccc2)N2[C@@H](c3ccccc3OCCO)[C@]3(C(=O)Nc4ccc(C#CCCO)cc43)[C@@H](C(=O)O)[C@H]12,0.106 (inactive),0.842,-1.69,-5.33 (inactive),0.722 (inactive),0.803 (inactive)
CO[C@H]1O[C@H](CO)[C@@H](OC(=O)Nc2ccc(C#N)cc2)[C@H](OC(=O)c2cc3ccccc3[nH]2)[C@H]1OC(=O)c1cc2ccccc2[nH]1,2.37 (inactive),0.875,-1.96,-2.26 (inactive),-0.487 (inactive),-0.52 (inactive)
CS(=O)(=O)CCOC(=O)C1=CC(CCCO)=CC(c2cccs2)N(Cc2cccc(OC(F)(F)F)c2)C=C1C(=O)OCCS(C)(=O)=O (configuration not stated),1.17 (inactive),-0.0502,-2.99,-4.22 (inactive),0.724 (inactive),0.918 (inactive)
CN1C(=O)C2C=CC(C(O)C(c3ccccc3)c3ccccc3)N(NC(=O)OC(C)(C)C)C2C1=O (configuration not stated),3.1 (inactive),0.752,0.617,-4.08 (inactive),0.242 (inactive),-0.158 (inactive)
N#Cc1ccc(NN2C(C(O)c3cc(C(F)(F)F)cc(C(F)(F)F)c3)C=CC3C(=O)N(c4ccccc4)C(=O)C32)cc1 (configuration not stated),1.67 (inactive),0.479,-0.496,-1.5 (inactive),0.245 (inactive),-0.0521 (inactive)
C=C(/C(=C/C[C@H](OC(C)=O)c1ccc(OCCO)cc1)c1cnc2ccccc2c1)C(C)C,-0.18 (inactive),0.605,-2.99,-4.31 (inactive),-0.319 (inactive),-0.38 (inactive)
CO[C@H]1O[C@H](CO)[C@@H](OC(=O)Nc2ccc3c(c2)OCO3)[C@H](OC(=O)Nc2ccccc2-c2ccccc2)[C@@H]1OC(=O)Nc1ccccc1-c1ccccc1,1.03 (inactive),0.561,-2.6,-2.64 (inactive),-0.313 (inactive),-0.199 (inactive)

# From PubChem BioAssay
